High-throughput results deposited in PubChem by The Scripps Research Institute Molecular Screening Center.
An excerpt weighted towards active compounds, which were near 4.1% of everything screened.
hcDAF-12 act: activates DAF-12 receptor from parasite H. contortus; activation, % at 6.8 µM; 370,000 compounds, 1.4% hits; HEK293 hcDAF-12 lit1-tk-luc reporter, luminescence; 0% DMSO, 100% Δ7-dafachronic acid;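 active = activation above the mean of all tested compounds plus 3 SD, cut at about 5.5% in these data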;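 also: 100% = response to 3 µM Δ7-dafachronic acid high control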
DAX1 inh-1: inhibitors of human orphan nuclear receptor DAX1 (NR0B1); HEK293 Gal4-DAX1 luciferase reporter, luminescence; inhibition, % at 6.75 µM; P51843; 340,000 compounds, 0.99% hits;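 active = inhibition above the mean over all tested compounds plus 3 SD, cut at about 4.2% in these data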;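 also: 0% = DAX1-transfected cells with DMSO and 100% = empty-vector control cells with DMSO; inhibition shows as a rise in luminescence from relieved DAX1 repression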
Target sequence (P51843 207-470 limits assumed): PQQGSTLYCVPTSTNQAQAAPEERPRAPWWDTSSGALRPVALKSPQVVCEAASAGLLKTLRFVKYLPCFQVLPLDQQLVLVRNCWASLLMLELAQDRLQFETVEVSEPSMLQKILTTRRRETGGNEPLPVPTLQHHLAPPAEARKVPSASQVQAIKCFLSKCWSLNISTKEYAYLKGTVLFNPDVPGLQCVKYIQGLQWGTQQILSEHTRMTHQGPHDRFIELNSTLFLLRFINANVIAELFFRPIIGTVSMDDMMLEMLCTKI
hgDAF-12 ag: hgDAF-12 agonism, primary luciferase screen. HEK293 GAL4-hgDAF12 UAS-luciferase reporter, agonist luminescence; normalized to butyrate control. activation, % at 6.8 µM. 370,000 compounds, 1.8% hits;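 active = activation above a cutoff set at the mean of all screened compounds plus 3 SD, cut at about 10% in these data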;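 also: 0% = DMSO wells and 100% = sodium butyrate wells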
DAX1 inh-2: blocks DAX1 repression of SF-1 activated StAR promoter | HEK293T StAR-luciferase reporter, SF-1/DAX-1 repression relief | AID 652010 | 370,000 compounds, 1.1% hits | inhibition, % at 6.8 µM;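 active = inhibition above the mean over all tested compounds plus 3 SD, cut at about 3.6% in these data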;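 also: 0% = DAX-1 cells with DMSO and 100% = cells lacking DAX-1 with DMSO; higher inhibition means more luminescence from relief of DAX-1 repression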
ssDAF-12 act: S. stercoralis DAF-12 activation, primary screen | HEK293 ssDAF-12/GRIP1 lit1-tk-luc reporter, luminescence; % of 3 µM dafachronic acid response | activation, % at 6.8 µM | 370,000 compounds, 1% hits;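 active = activation above the mean over all tested compounds plus 3 SD, cut at about 0.9% in these data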;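 also: 0% = DMSO-only wells and 100% = 3 µM delta7-dafachronic acid wells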
DAX1 inh confirm: confirmation of human DAX1 (NR0B1) inhibitors; shares compounds with DAX1 inh-2; HEK293T StAR-promoter luciferase reporter, SF-1/DAX-1 repression; inhibition, % at 6.8 µM; 2,400 compounds, 87% hits; AID 652134;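 active = inhibition above the average of every tested compound plus 3 SD, cut at about 3.8% in these data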;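 also: 0% = DAX-1 cells with DMSO and 100% = no DAX-1 control cells with DMSO; active compounds raise luminescence by relieving repression of the StAR reporter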
SF1 mutant ctr: counter-screen for DAX1 inhibitors: nonselective inhibitors with SF-1 AF2 mutant; shares compounds with DAX1 inh-2; inhibition, % at 6.8 µM; HEK293 StAR-luciferase, luminescence; AID 652136; 2,400 compounds, 78% hits;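 active = inhibition above the mean of all tested compounds plus 3 SD, cut at about 3% in these data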;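 also: 0% = DAX-1 transfected cells with DMSO and 100% = cells without DAX-1 with DMSO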
Active calls of the source: *; x = no result given.

SMILES | hcDAF-12 act | DAX1 inh-1 | hgDAF-12 ag | DAX1 inh-2 | ssDAF-12 act | DAX1 inh confirm | SF1 mutant ctr
COc1ccc2nc(SCC(=O)/C(C#N)=C(\C)N)[nH]c2c1 | 5.8* | 1 | 9 | 4.8* | 0 | 14* | 8.8*
Cc1ccccc1OCC(=O)Nc1cccc(C(=O)O)c1 | 3 | -9 | 11* | 5.0* | -1 | 7.9* | 4.3*
COc1ccc(/C=C2\Sc3ccc(C(=O)NCCCN4CCCC4)cc3N(C)C2=O)cc1OC | -1 | 1 | 2 | 4.6* | -1 | 6.0* | 0
COc1ccc(-c2cnc3c(NC=O)cc(-c4ccccc4OC)cn23)cc1OC | -3 | x | 0 | 11* | -2 | 30* | -8
CCCCNC(=O)CO/N=C(\C)c1cc2ccccc2o1 | 5 | -1 | 5 | 1 | -1 | x | x
O=c1[nH]c(=O)n([C@H]2C[C@H](O)[C@@H](CO)O2)cc1F | -2 | -3 | -8 | -5 | -1 | x | x
Cc1cccc(NS(=O)(=O)c2cccc(C(=O)NCC3(N4CCCCC4)CCCCC3)c2)c1 | 2 | 1 | 1 | 5.0* | -1 | 3 | 1
Cc1c(/C=N/NC(=O)c2ccc3c(c2)OCO3)cnn1C | 0 | 1 | 4 | 0 | 0 | x | x
COc1cc2c(c(OC)c1OC)-c1ccc(OC)c(=O)cc1[C@@H](NC(C)=O)CC2 | 1 | 1 | -6 | 6.5* | -1 | 23* | -4
COc1ccc(C)c2sc(N(CCCN(C)C)C(=O)c3ccc(S(=O)(=O)N4CCc5ccccc5C4)cc3)nc12 | 1 | 1 | 4 | 5.2* | -1 | -1 | -2
COc1ccc(OC)c(S(=O)(=O)NCC2CCN(C(=O)C(=O)c3cccs3)CC2)c1 | 1 | x | 1 | 1 | -1 | x | x
C#CCN(C[C@H]1[C@H](OC(=O)Nc2cccs2)[C@H](OC(=O)Nc2cccs2)C[C@H]2C(=O)N(c3ccccc3)C(=O)[C@@H]12)S(=O)(=O)c1ccc(C)cc1 | -2 | 0 | -3 | 4.6* | -1 | 0 | 0
COc1cc(O)c(C(CC(=O)N2CCCC(C)C2)c2ccccc2)c(OC)c1 (centres undefined) | 1 | x | 2 | x | -1 | x | x
COC(=O)N/N=C(\C)c1ccco1 | 0 | x | -3 | 0 | 1 | x | x
COCc1cc(N2CCNC[C@@H]2C)ccc1N1C[C@@H](C)O[C@@H](C)C1 | -2 | x | 0 | 1 | -1 | x | x
Cc1c(NC(=S)NC(=O)c2cc3ccccc3o2)cccc1C(=O)O | 3 | 2 | 4 | 6.8* | 0 | 6.6* | 5.8*
CC(C)C[C@@H]1COc2cccc(N3CCCC3)c2S(=O)(=O)N1C | -2 | x | -4 | -1 | -2 | x | x
Cn1c(NCc2ccccc2Cl)nc2ccccc21 | 2 | 8.2* | 9 | 6.5* | -1 | 9.7* | 5.9*
Cc1cc(NS(=O)(=O)c2ccc(NC(=O)/C=C/c3ccccc3)cc2)nc(C)n1 | 0 | 1 | -2 | 1 | -1 | x | x
Cc1cc(C)cc(-n2c(C)cc(C(=O)CSc3nnnn3C)c2C)c1 | -1 | -1 | 2 | -1 | -1 | x | x
COc1cccc(N2CCN(C(=O)c3ccc(CS(=O)c4ccccc4Cl)o3)CC2)c1 (centres undefined) | -2 | -1 | -4 | 11* | -1 | 14* | -9
CC(C)[C@H](NC(=O)OC(C)(C)C)c1cc(C(=O)N2CCOCC2)c(N)s1 | 0 | x | 6 | 6.0* | -1 | 0 | -2
NC(=O)c1ccc(NC(=O)COC(=O)c2cc3c(s2)CCC3)cc1 | 1 | 1 | 0 | 1 | -1 | x | x
Cc1[nH]c2ccccc2c1/C=N\NC(=O)CNc1ccc2c(c1)OCO2 | 2 | 0 | 2 | 1 | -1 | x | x
COc1ccccc1-c1cc(=O)c2c(O)ccc([N+](=O)[O-])c2o1 | 0 | 2 | 4 | 0 | -1 | x | x
SMILES | hcDAF-12 act | DAX1 inh-1 | hgDAF-12 ag | DAX1 inh-2 | ssDAF-12 act | DAX1 inh confirm | SF1 mutant ctr
CN1C(=O)C[C@@](C#N)(C(=O)N2CCOCC2)[C@H]1c1ccccc1 | 0 | x | -2 | 1 | -1 | x | x
Cc1ccc(C(=O)CN2C(=O)NC3(CCCCCC3)C2=O)c(C)c1 | 2 | 1 | 6 | 5.5* | -1 | 4.2* | 3.8*
N#Cc1ccc2sn(-c3ccccc3)c(=O)c2c1 | 3 | 3 | 11* | 7.9* | 0 | 5.1* | 3.5*
O=C(NNC(=S)Nc1ccccc1Cl)c1ccccc1Br | 4 | 1 | 11* | 15* | 0 | 12* | 6.1*
COC(=O)[C@]12C[C@H](CC(=O)NCc3cccc4ccccc34)C(=O)N(CCc3ccc(OC)c(OC)c3)C1=C[C@H](COCc1ccccc1)O[C@@H]2C | -1 | x | -1 | -1 | -2 | x | x
CCOC(=O)c1[nH]c2ccccc2c1NC(=O)COC | 3 | 1 | 2 | 0 | 0 | x | x
COc1cc(SC)ccc1C(=O)NNC(=O)c1cc(C)oc1C | 4 | -1 | 13* | 12* | 0 | 6.9* | 5.0*
COCC(=O)N/N=C\c1ccccc1OC/C=C/c1ccccc1 | 1 | 1 | 11* | 8.1* | -1 | 4 | 4.8*
Nn1c(=O)[nH]c2c([nH]c3ccccc32)c1=O | 5 | 0 | 6 | 0 | 0 | x | x
Cc1cccc2nc(COc3ccc4ccccc4c3Br)cn12 | 6.0* | 6.5* | 10 | 4.8* | 0 | 12* | 7.3*
COC(=O)[C@]12C[C@H](CC(=O)NCc3cccs3)C(=O)N(Cc3cccc4ccccc34)C1=C[C@H](C(C)(C)C)O[C@@H]2C | 2 | x | 4 | -2 | -1 | x | x
CCOC(=O)c1csc(NC(=O)C2=COCCO2)n1 | 2 | 3 | 7 | 7.0* | 0 | 9.0* | 7.1*
O=C(Nc1ccccc1)c1cccc(C(=O)Nc2ccccc2)n1 | 2 | 0 | 0 | 0 | -1 | x | x
C=CCCC1CN(Cc2ccc(OC)cc2)S(=O)(=O)c2c(Oc3ccc(C)cc3)cccc2O1 (centres undefined) | -2 | x | 3 | -1 | -1 | x | x
CC12CCC(=O)N1C(C(=O)NNC(=O)c1ccc(Br)cc1)CS2 (centres undefined) | -1 | 2 | 3 | 5.5* | -1 | 1 | -1
Cc1ccc2nc(-c3cccc(Cl)c3)c(Cc3cccc(F)c3)n2c1 | 2 | x | 5 | 4.8* | -1 | 2 | 2
O=C(NCC1CCCO1)c1ccc(-c2ccccc2Cl)o1 (centres undefined) | 3 | 2 | 13* | 7.3* | 0 | 11* | 6.0*
COc1ccccc1CNC(=O)C/C(C)=N/NC(=O)Cc1ccc(Cl)cc1 | 1 | 1 | 3 | 0 | -1 | x | x
COC(C(=O)Nc1ccc(F)cc1F)c1ccccc1 (centres undefined) | -2 | 4.2* | -1 | 0 | -1 | x | x
